The values that follow come from PubChem BioAssay.

Experiment [1] in a line: galactose survival enhancers in mitochondrial complex I cybrids – cell-based, galactose medium, ATP luminescence, primary screen (AID 1645843).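 Note: positive z means more ATP and so rescue of galactose-driven cybrid death.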 To be noted: complex I mutant cybrid cells, 72 h, stronger effect = higher value.
The nature of experiment [2]: growth inhibition, single agent or in combination, cell-based, chromothripsis tumors, cisplatin or BGB combos (AID 1671449; in the data active = inhibition above about 80%;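 note: cells exposed for 96 hours; 0% = vehicle DMSO and 100% = killing by high DMSO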). The note with it: LFS_MB_P medulloblastoma cells.
Experiment [3] can be described thus: growth inhibition, single agent and combos, cell-based, chromothripsis tumors, cisplatin or BGB combos (AID 1671450; in the data active = inhibition above about 80%;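 note: cells exposed to compound for four days; 0% = vehicle DMSO and 100% = cell killing by high DMSO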). The note with it: HDN33 neuroblastoma cells, stronger effect = higher value.
A short description of experiment [4]: growth inhibition, single agents and combos, ICB984, cell-based, cisplatin or BGB combos, synergistic combos for chromothripsis tumors (AID 1671451; call rule not given here;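 note: cells exposed for 96 hours before readout; 0% = vehicle DMSO and 100% = killing by high DMSO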). To be noted: ICB984 medulloblastoma cells, drug combinations, stronger effect = higher value.
Experiment [5] can be described thus: growth inhibition, single agents and combos, LFS_MB_1R, cell-based, cisplatin or BGB combos, synergistic combos for chromothripsis tumors (AID 1671452; in the data active = inhibition above about 80%;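 note: cells exposed for 96 hours before readout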). To be noted: LFS_MB_1R medulloblastoma cells, stronger effect = higher value.
Experiment [6] is described as follows: growth inhibition, single agents and combos, HTB85, cell-based, BGB or cisplatin IC20 combos, synergistic combos for chromothripsis tumors (AID 1671453; in the data active = inhibition above about 80%;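 note: cells exposed for 96 hours before readout; 0% = vehicle DMSO and 100% = high DMSO killing control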). To be noted: HTB85 osteosarcoma cells, drug combinations, stronger effect = higher value.
Experiment [7] is described as follows: growth inhibition, single agents and combos, CRL2098, cell-based, BGB or cisplatin IC20 combos, synergistic combos for chromothripsis tumors (AID 1671454; in the data active = inhibition above about 80%;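 note: cells exposed for 96 h before readout; 0% = vehicle DMSO and 100% = killing by high DMSO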). The note with it: CRL2098 osteosarcoma cells, drug combinations, stronger effect = higher value.
Experiment [8] can be described thus: growth inhibition, single agents and combos, HD-MB03, cell-based, BGB or cisplatin IC20 combos, synergistic combos for chromothripsis tumors (AID 1671455; in the data active = inhibition above about 83%;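 note: 0% = vehicle DMSO and 100% = high DMSO as cytotoxic control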). To be noted: HD-MB03 medulloblastoma cells, stronger effect = higher value.
Experiment [9] in a line: growth inhibition, single agents and combos, UWB1.289, cell-based, BGB or cisplatin combos, synergistic combos for chromothripsis tumors (AID 1671456; in the data active = inhibition above about 80%;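 note: cells exposed to compound for four days; 0% = vehicle DMSO and 100% = killing by high DMSO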). The note with it: UWB1.289 ovarian carcinoma cells, stronger effect = higher value.
The nature of experiment [10]: growth inhibition, single agents and combos, LFS_MB_2R, cell-based, cisplatin combos, synergistic combos for chromothripsis tumors (AID 1671457; in the data active = inhibition above about 80%;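 note: cells exposed to compound for four days before readout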). To be noted: LFS_MB_2R medulloblastoma cells, stronger effect = higher value.
Experiment [11] in a line: growth inhibition, MDA-MB-436, cell-based, BGB or cisplatin combos, synergistic combos for chromothripsis tumors (AID 1671458; call rule not given here;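 note: cells exposed for 96 hours; 0% = vehicle DMSO and 100% = killing by high DMSO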). To be noted: MDA-MB-436 breast carcinoma growth inhibition, drug combinations, stronger effect = higher value.
The nature of experiment [12]: UWB1.289_BRCA1 ovarian cancer growth, cell-based, BGB or cisplatin combinations (AID 1671459; in the data active = inhibition above about 80%). To be noted: UWB1.289 BRCA1 ovarian carcinoma, drug combinations, stronger effect = higher value.
Experiment [13] is described as follows: drug combination toxicity in non-malignant astrocytes – cell-based, BGB or cisplatin IC20 combos, cytotoxicity control for chromothriptic childhood tumor combination screen (AID 1671460; in the data active = inhibition above about 80%;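 note: cells exposed to compounds for 96 hours before viability readout; 0% = vehicle and 100% = killing control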). The note with it: Human astrocytes, viability inhibition, drug combinations, at 0.5 µM, stronger effect = higher value.
Experiment [14] can be described thus: BT084 cell growth, single and combined drugs, ICGC_MB145, cisplatin and BGB IC40 combos (AID 1671461; in the data active = inhibition above about 80%;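 note: cells exposed to drugs for 96 hours; 0% = vehicle DMSO and 100% = high DMSO full killing control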). The note with it: BT084 medulloblastoma cells, drug combinations, stronger effect = higher value.
Experiment [15] can be described thus: RCMB18 cell growth, single agent and combined, cisplatin and BGB IC40 combos (AID 1671462; in the data active = inhibition above about 80%;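 note: cells exposed to compound for four days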). To be noted: RCMB18 medulloblastoma cells, stronger effect = higher value.
Experiment [16] in a line: CRL1545 cell growth, single agent and combined, cisplatin and BGB IC20 combos (AID 1671464; in the data active = inhibition above about 80%;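 note: cells exposed to compound for 96 hours before readout; 0% = vehicle DMSO and 100% = high DMSO killing control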). The note with it: CRL1545 osteosarcoma cells, stronger effect = higher value.
The mark [17] stands for this setting: measured here: combination with BGB IC40, at 0.05 µM.
Where [18] appears, read: measured here: with BGB IC20 combination, at 0.5 µM.
Setting [19] is: measured here: with cisplatin IC20 combination, at 0.5 µM.
The mark [20] stands for this setting: measured here: combination with cisplatin, at 0.5 µM.
[21] abbreviates: measured here: combination with cisplatin, at 5 µM.

Calls of active or inactive are those of the source.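 Rule for the calls, unless noted: active = z-score of at least 1.8 in each of two replicates, scored against plate mean and spread of sample wells; inactive = the rest.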

In the case of `COc1c(F)cc(C(=O)N2CCNC(=O)C2Cc2ccccc2)cc1F` (stereo not drawn), in experiment [1], the z-score was -0.455 (inactive).

Take `COc1ccc(C(C)=O)c(OC2(C(=O)O)CCSCC2)c1`: the z-score in [1] was -0.58 (inactive).

As for `COc1cccc(CC(=O)NCc2ccsc2)c1`, the z-score in experiment [1] is -0.32 (inactive).

As for `CC(C)c1cc(C(=O)N2CCCC(c3ccc(Cl)cc3)C2)on1` (stereo not drawn), in [1], the z-score was 0.165 (inactive).

As to `CCn1c(C)nc2cc(OC3(C(=O)O)CCCCC3)ccc21`, the z-score in experiment [1] is -0.565 (inactive).

As for `Cc1ccc2c(C(=O)N3CCN(C)C(=O)C3C)cc(-c3cnn(C(C)C)c3)nc2c1` (stereo not drawn), in experiment [1], the z-score was -0.56 (inactive).

As for `Cc1cccc(-n2cc(CN(C)C(=O)C(=O)c3ccco3)cn2)c1`, the z-score in experiment [1] was 0.6 (inactive).

`c1ccc(CC2CCN(C3CCSC3)CC2)cc1` (stereo not drawn): the z-score in [1] is -0.3 (inactive).

Consider `Cc1ccccc1-c1cccc(C(=O)c2nccn2C)c1`, for which the z-score in [1] is -0.54 (inactive).

`Cn1cc(C(=O)N2CCc3[nH]nc(-c4ccccc4F)c3C2)c2ccccc21`: the z-score in experiment [1] is -0.945 (inactive).

As for `Cn1cc(-c2ccccc2OC2(C(=O)O)CCSCC2)cn1`, in [1], the z-score is 1.44 (inactive).

Turning to `Cc1nn(C)c(C)c1-c1ccnc(N(C)Cc2cnn(C(C)C)c2)n1`, the z-score in [1] is 0.67 (inactive).

In the case of `CCCc1noc(CN(C)C(=O)CCc2ccc(C)c(C)c2)n1`, the z-score in experiment [1] is -0.575 (inactive).

Take `COC(=O)c1ccc(C(=O)N2CCNC(=O)C2Cc2ccccc2)cc1` (stereo not drawn): the z-score in experiment [1] was -0.49 (inactive).

`Cc1ccc(C)c(CNC(=O)Nc2nc(C)ns2)c1`: the z-score in experiment [1] was 0.47 (inactive).

Take `CCN(CC)C(CNCc1ccc(OC)c(F)c1)c1ccco1` (stereo not drawn): the z-score in experiment [1] is -0.84 (inactive).

`Cc1nsc(NC(=O)NCCC2CCCCCC2)n1`: the z-score in experiment [1] is -1.07 (inactive).

Consider `CCc1noc(CN(C(=O)c2ccccc2-n2cccn2)C(C)C)n1`, for which, in experiment [1], the z-score is -0.655 (inactive).

As for `Cc1nc(CN(C)C2CCN(c3ccc(-n4cccn4)cc3)CC2)cs1`, the z-score in [1] was 0.655 (inactive).

Take `Clc1cccn2c(-c3ccccc3OC3CCCC3)nnc12`: in experiment [1], the z-score was 0.365 (inactive).

For the compound `COc1ccccc1-c1noc(Cn2ncc3ccccc32)n1`, the z-score in experiment [1] is 1.12 (inactive).

Regarding `Cc1ccccc1-c1cccc(N2CCC(N3CCN(C)C(C)C3)CC2)c1` (stereo not drawn), the z-score in [1] is 1.36 (inactive).

For `CC1CCCCN1Cc1ccc(-c2nc(CCn3cccn3)cc(=O)[nH]2)cc1` (stereo not drawn), the z-score in [1] was -0.245 (inactive).

For the compound `CCN1CCCC(C(=O)N2CCC(n3cc(C(C)(C)C)nn3)CC2)C1` (stereo not drawn), in [1], the z-score was 0.15 (inactive).

On to `Cc1nsc(NC(=O)N2CCCCC2c2ccc(F)cc2)n1` (stereo not drawn), for which the z-score in experiment [1] is -0.445 (inactive).

Regarding `CCC(CC)CN1CCC(N2CCSCC2)CC1`, the z-score in experiment [1] is -0.55 (inactive).

`Cc1nc(C(C)Nc2ncnc3sccc23)cs1` (stereo not drawn): the z-score in [1] was 0.845 (inactive).

For the compound `Cc1cnc(CN(C)Cc2ccc(-c3nc(C(F)(F)F)c(C)c(=O)[nH]3)cc2)[nH]1`, the z-score in experiment [1] is -0.58 (inactive).

Turning to `CC(CCN1CCC(n2cc(CCO)nn2)CC1)CC(C)(C)C` (stereo not drawn), in experiment [1], the z-score was -0.485 (inactive).

In the case of `CCCC(CCC)C(=O)N1CCC(n2cc(C3CC3)nn2)CC1`, in experiment [1], the z-score is -0.125 (inactive).

With `C=C1CCC(O)CC1=CC=C1CCCC2(C)C1CCC2C(C)C=CC(C)C(C)C` (stereo not drawn), the inhibition is -12.3% (inactive) in experiment [2] (at 0.5 µM, stronger effect = higher value); -24.6% in [2] (measured here: combination with BGB IC20, at 0.005 µM); -11.2% in experiment [2] (measured here: combination with BGB IC40, at 0.005 µM); -19.6% in experiment [2] (setting [17]); -17.3% in experiment [2] (measured here: combination with cisplatin, at 0.5 µM, stronger effect = higher value); -80.9% in experiment [2] (measured here: combination with cisplatin, at 5 µM, stronger effect = higher value). The inhibition was -2.75% in [3] (BGB combo, at 5 µM); 5.6% (inactive) in experiment [3] (at 0.5 µM); 6.61% in [3] (cisplatin combo, at 5 µM); 7.28% in experiment [3] (setting [18]); 3.61% in [3] (setting [19]); 5.11% in [3] (single agent, at 5 µM). Moreover, the inhibition is -16.8% in [4] (BGB IC20 combo, at 0.005 µM); -28.1% in [4] (BGB IC40 combo, at 0.005 µM); 22.2% in experiment [4] (BGB IC40 combo, at 0.05 µM); -8.49% (inactive) in [4] (at 0.5 µM); 22.2% in experiment [4] (cisplatin combo, at 0.05 µM); -55.6% in experiment [4] (cisplatin combo, at 0.5 µM). For the same compound, the inhibition in [4] (cisplatin combo, at 5 µM) was -22.2%; in experiment [4] (measured here: 5 uM single agent, at 5 µM) it was -22.8%; in experiment [5] (at 0.5 µM), 14.3% (inactive); in experiment [5] (setting [17]) it was 15.9%; in experiment [5] (setting [20]), 28.4%; in [5] (setting [21]) it was 4%. Besides, the inhibition was -12.4% (inactive) in [6] (at 0.5 µM); -26.3% in [6] (measured here: with BGB IC20, at 0.5 µM); 9.36% in [6] (measured here: with BGB IC20, at 5 µM); -19% in experiment [6] (measured here: with cisplatin IC20, at 0.5 µM); 1.54% in experiment [6] (measured here: with cisplatin IC20, at 5 µM); 12% in experiment [6] (single agent, at 5 µM). Moreover, the inhibition in experiment [7] (at 0.5 µM) was -3.6% (inactive); in experiment [7] (measured here: combination with BGB at IC20, at 0.5 µM) it was -1.76%; in experiment [7] (measured here: combination with cisplatin at IC20, at 0.5 µM), 19.2%; in experiment [8] (at 0.5 µM), -7.66% (inactive); in experiment [8] (measured here: combo with BGB at IC20, at 0.5 µM) it was -6.27%; in experiment [8] (measured here: combo with cisplatin at IC20, at 0.5 µM), -11.7%. For the same compound, the inhibition in [9] (at 0.5 µM) is -2.68% (inactive); in experiment [9] (measured here: inhibition with BGB combination, at 0.05 µM), -16.7%; in experiment [9] (measured here: inhibition with cisplatin combination, at 0.05 µM) it was -7.51%; in [10] (at 0.5 µM) it was -22.6% (inactive); in [10] (setting [20]), -24.1%; in [10] (setting [21]) it was -14.6%. For the same compound, the inhibition was -12.5% (inactive) in experiment [11] (at 0.5 µM); -17.5% in [11] (measured here: BGB combination, at 0.5 µM); -14.8% in experiment [11] (measured here: BGB combination, at 5 µM); -15.7% in [11] (measured here: cisplatin combination, at 0.5 µM); -13.9% in experiment [11] (measured here: cisplatin combination, at 5 µM); 18.4% in [12] (BGB combination, concentration series, at 5 µM). Moreover, the inhibition was -4.82% (inactive) in experiment [12] (at 0.5 µM); 27.5% in experiment [12] (cisplatin combination, concentration series, at 5 µM); 2.39% (inactive) in experiment [13]; 0.485% in [13] (measured here: combo with BGB IC20); -12% in experiment [13] (measured here: combo with cisplatin IC20); -17.5% (inactive) in experiment [14] (at 0.5 µM). In addition, the inhibition in experiment [14] (cisplatin combination, at 0.5 µM) was -35.1%; in [14] (cisplatin combination, at 5 µM), -77.9%; in experiment [14] (measured here: BGB IC40 combination 0.05 uM, at 0.05 µM), 22.6%; in experiment [14] (single agent, at 5 µM), -13.5%; in [15] (at 0.5 µM) it was -6.63% (inactive); in experiment [15] (cisplatin combo, at 5 µM), -19.4%. Further, the inhibition in [15] (measured here: BGB IC40 combination, at 0.05 µM) was -24%; in experiment [15] (setting [20]) it was -21.7%; in experiment [15] (single agent, at 5 µM) it was -13.3%; in experiment [16] (at 0.5 µM), -21.7% (inactive); in experiment [16] (setting [18]), 16.4%; in experiment [16] (setting [19]) it was -40.8%. The inhibition worked out at 37.2% in experiment [16] (single agent, at 0.05 µM) and 10.9% in experiment [16] (single agent, at 5 µM).

What is called inhibition is the drop in the measured response relative to a control, in per cent.
